Assay outcomes deposited in PubChem BioAssay by National Center for Advancing Translational Sciences (NCATS).
RECQ1 inh-1: blocks DNA unwinding by human RECQ1. P46063. RECQ1 DNA unwinding, red fluorescence kinetic read. Potency, µM (series often up to 57.3 µM), for inactives: at the top dose activity, negative = inhibition, hits mostly inhibitors. 240,000 compounds, 0.54% hits;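 further: plate controls were vehicle for no effect and no enzyme for full effect; nearly all actives have a fitted effect of over 30% in size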
Target sequence (P46063 whole entry, looked up): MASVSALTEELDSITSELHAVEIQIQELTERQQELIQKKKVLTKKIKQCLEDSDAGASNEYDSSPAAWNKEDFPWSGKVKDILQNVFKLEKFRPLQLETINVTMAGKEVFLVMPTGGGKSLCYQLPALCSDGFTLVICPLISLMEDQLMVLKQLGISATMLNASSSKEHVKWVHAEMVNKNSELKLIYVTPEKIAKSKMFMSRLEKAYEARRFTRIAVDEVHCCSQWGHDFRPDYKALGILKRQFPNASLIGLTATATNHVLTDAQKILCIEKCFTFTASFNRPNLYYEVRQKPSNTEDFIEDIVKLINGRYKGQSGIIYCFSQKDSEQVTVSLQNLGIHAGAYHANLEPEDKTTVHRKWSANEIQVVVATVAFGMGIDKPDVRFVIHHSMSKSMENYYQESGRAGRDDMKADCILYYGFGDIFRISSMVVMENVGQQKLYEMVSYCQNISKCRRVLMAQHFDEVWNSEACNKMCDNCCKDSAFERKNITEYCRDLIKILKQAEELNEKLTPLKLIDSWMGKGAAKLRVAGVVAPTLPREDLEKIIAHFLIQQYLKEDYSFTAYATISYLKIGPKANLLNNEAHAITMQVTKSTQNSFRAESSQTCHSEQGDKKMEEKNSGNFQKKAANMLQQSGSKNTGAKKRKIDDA
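RECQ1T1 50 nM; forked duplex (20 bp + 30-nt ss tails) 200 nM, ATP 2 mM final; pH 8.0, 2 mM MgCl2, 2.5 ug/ml poly(dI-dC); 15 min compound preincubation; discontinuous kinetic read over 2 h at RT.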
KDM4E inh: blocks human JMJD2E demethylase activity; JMJD2E catalytic domain, FDH-coupled NADH fluorescence (FDH is formaldehyde dehydrogenase); Potency, µM (titrated, usually from 57.1 µM), without a hit: top-dose activity change, negative = inhibition, hits mostly inhibitors; 230,000 compounds, 1.6% hits; AID 2147; active means well fitted inhibition curve with a large enough effect, not every such curve was filed as active; inconclusive means small, poorly fitted or top-dose-only effect, or another doubt; inactive means no such curve, though single readings can be large or run the other way;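 further: 0% = wells with enzyme and -100% = buffer wells without enzyme; nearly all actives have a fitted effect of over 50% in size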
BLM helicase inh: blocks DNA unwinding by human BLM helicase; Potency, µM (series often up to 56.1 µM), without a hit: top-dose activity change, negative = inhibition, hits mostly inhibitors; 350,000 compounds, 0.2% hits; AID 2528; P54132; recombinant BLM DNA unwinding, fluorescence dequenching;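 further: plate controls were vehicle for no effect and no enzyme for full effect; nearly all actives have a fitted effect of over 35% in size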
APE1 inh: blocks human APE1 abasic DNA cleavage; 350,000 compounds, 0.35% hits; Potency, µM (titrated, usually from 65.8 µM), for the others: top-dose activity change, negative = inhibition, actives largely listed as inhibitors; recombinant APE1, TAMRA/BHQ-2 abasic DNA cleavage fluorescence; P27695; AID 2517;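 further: plate controls were vehicle for no effect and reference inhibitor for full effect; nearly all actives have a fitted effect of over 55% in size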
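Kinetic fluorescence read (525 ex/598 em nm, three reads 60 s apart) of AP-site incision; signal = third minus first read. Enzyme 0.75 nM, dual-labelled THF duplex 50 nM, compound preincubation 15 min RT.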
PKM2 act: PKM2 (human) enzyme activation. P14618. purified PKM2, Kinase-Glo ATP luminescence, activation; response scale: 0% is enzyme alone, no compound. Potency, µM (top dose mostly 57.5 µM), for inactives: at the highest dose activation, most hits filed as activators. 260,000 compounds, 0.34% hits; further: nearly all actives have a fitted effect of over 55% in size
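hPK-M2, >95% pure; 0.1 mM ADP / 0.5 mM PEP final; imidazole pH7.2 buffer w/ 7 mM MgCl2, 50 mM KCl; 1 h RT; Kinase-Glo lum. Intermediate enzyme activity for dual inhibitor/activator qHTS.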
RECQ1 inh conf: confirmation of human RECQ1 helicase inhibitors; shares compounds with RECQ1 inh-1; RECQ1 helicase DNA unwinding, fluorescence; Potency, µM (highest dose often 229 µM), for inactives: at the highest dose activity change, negative = inhibition, most hits filed as inhibitors; 610 compounds, 28% hits; further: nearly all actives have a fitted effect of over 45% in size
ADP FP counter: ADP displacement flagged in RECQ1 inhibitor counter-screen. shares compounds with RECQ1 inh-1. ADP fluorescence polarization displacement counterscreen. Potency, µM (titrated, usually from 228 µM), inactives show at the highest dose activity change, negative = inhibition, most hits filed as inhibitors. 530 compounds, 27% hits. AID 2711; further: nearly all actives have a fitted effect of over 45% in size
RECQ1 inh-2: blocks human RECQ1 DNA unwinding. shares compounds with RECQ1 inh-1. recombinant RECQ1 DNA unwinding, red fluorescence. Potency, µM (series often up to 119 µM), inactives show top-dose activity, negative = inhibition, most hits filed as inhibitors. 1,100 compounds, 15% hits. AID 504841; further: nearly all actives have a fitted effect of over 50% in size
* = called active by the depositor; ! = not active in a repeat; [ ] = remark or other dose. Many of the other results were omitted from the sample, so hits are more common in it than they were. Unless noted, the call rests on the fitted dose curve; in most records, active means well fitted curve in the direction sought with a large enough effect; inconclusive means small, poorly fitted or top-dose-only effect, or another doubt; inactive means no such curve, though single readings can be large; an effect the other way counts as inactive or inconclusive. Unless noted, on the % scale 0 is the no-effect control and ±100 the full control effect; potency means the concentration at half of the fitted maximal effect.

CNc1cc(OC)c(C(=O)N[C@H]2CCN(Cc3ccccc3)[C@H]2C)cc1Cl was read as APE1 inh -5%.
Screening COc1ccc(NC(=O)c2sc3nc(-c4cccnc4)ccc3c2N)cc1OC returned RECQ1 inh-1 inactive, KDM4E inh -3%, BLM helicase inh 2%, APE1 inh -2% and PKM2 act 3%.
`O=C(c1ccccc1)N1CCN(S(=O)(=O)c2cccs2)CC1` gave BLM helicase inh -2%, APE1 inh 40% and PKM2 act 5%.
Screening COc1cc2ccccc2cc1C(=O)NC(=S)Nc1ccc(C(=O)O)cc1 returned BLM helicase inh -6%, APE1 inh 25% and PKM2 act 1%.
O=C(CN1CCN(c2ccc(O)cc2)CC1)Nc1cc(S(=O)(=O)N2CCCC2)ccc1Cl was read as RECQ1 inh-1 13µM*, KDM4E inh inconclusive, BLM helicase inh -15%, APE1 inh -10%, PKM2 act 3%, RECQ1 inh conf 6%[114 µM], ADP FP counter -4%[91.9 µM] and RECQ1 inh-2 -11%.
Cc1nn(CCC(=O)Nc2cc(F)ccc2F)c(=O)c2nn(-c3ccccc3)c(C)c12 was read as BLM helicase inh -1%.
`Cc1c(C2=CCN(S(=O)(=O)c3ccc(Br)cc3)CC2)c2ccccc2n1C` gave RECQ1 inh-1 35µM*, KDM4E inh 16µM*, BLM helicase inh -3%, APE1 inh -4%, PKM2 act 1%, RECQ1 inh conf 50µM* and RECQ1 inh-2 45µM*.
For CC(C)([CH2][Sn]([CH2]C(C)(C)c1ccccc1)([CH2]C(C)(C)c1ccccc1)[O][Sn]([CH2]C(C)(C)c1ccccc1)([CH2]C(C)(C)c1ccccc1)[CH2]C(C)(C)c1ccccc1)c1ccccc1 the results were RECQ1 inh-1 0%, BLM helicase inh 1% and APE1 inh -5%.
Screening N=C1S/C(=C\c2ccco2)C(=O)N1c1nccs1 returned RECQ1 inh-1 inconclusive, KDM4E inh -9%, BLM helicase inh -2%, APE1 inh inconclusive, PKM2 act -17% and RECQ1 inh-2 -42%.
CCCCC1=CC2=CC(=O)C(C)(OC(=O)CC)C(=O)C2=CN1Cc1ccco1 (stereo not drawn) was read as RECQ1 inh-1 inconclusive, KDM4E inh 22µM*!, BLM helicase inh -6%[12.4 µM], APE1 inh inconclusive, PKM2 act -2%[11.5 µM] and RECQ1 inh-2 -11%.
Screening COc1ccc(S(=O)(=O)N2CN(Cc3ccco3)c3nc4ccccc4nc32)cc1 returned RECQ1 inh-1 35µM*, KDM4E inh inconclusive, BLM helicase inh -13%, APE1 inh 2%, PKM2 act inconclusive and RECQ1 inh-2 inconclusive.
COCCn1c(N)c(C(=O)NCc2cccs2)c2nc3ccccc3nc21 was read as RECQ1 inh-1 inconclusive, KDM4E inh inconclusive, BLM helicase inh -13%, APE1 inh inconclusive, PKM2 act 2% and RECQ1 inh-2 -16%.
`O=C(CN1CCN(c2ccc(O)cc2)CC1)Nc1cc(S(=O)(=O)N2CCCCC2)ccc1Cl` gave RECQ1 inh-1 -9%, KDM4E inh -10%, BLM helicase inh -8%, APE1 inh -11% and PKM2 act 21%.
Screening C/C=C/C(=O)OCC(=O)Nc1cccc(S(=O)(=O)NC2=NCCCCC2)c1 returned RECQ1 inh-1 0%, KDM4E inh 10%, BLM helicase inh -2%, APE1 inh 0% and PKM2 act 2%.
For N#C/C(=C\c1ccc(-c2ccc(C(=O)O)cc2)o1)c1nc2ccccc2[nH]1 the results were RECQ1 inh-1 inconclusive, KDM4E inh 28µM*, BLM helicase inh -13%, APE1 inh inconclusive, PKM2 act 10% and RECQ1 inh-2 inconclusive.
Screening CN[C@H](CC(C)C)C(=O)N[C@H]1C(=O)N[C@@H](CC(N)=O)C(=O)N[C@H]2C(=O)N[C@H]3C(=O)N[C@H](C(=O)N[C@@H](C(=O)O)c4cc(O)cc(O)c4-c4cc3ccc4O)[C@H](O)c3ccc(c(Cl)c3)Oc3cc2cc(c3O[C@@H]2O[C@H](CO)[C@@H](O)[C@H](O)[C@H]2O[C@H]2C[C@](C)(N)C(O)[C@H](C)O2)Oc2ccc(cc2Cl)[C@H]1O (stereo partly drawn) returned APE1 inh 19%[21 µM].
Cc1cc(C(=O)OCC(=O)c2ccc(Cl)c([N+](=O)[O-])c2)c2cccc(C)c2n1 was read as RECQ1 inh-1 18µM*, KDM4E inh -19%, BLM helicase inh -17%, APE1 inh inconclusive, PKM2 act 1% and RECQ1 inh-2 -13%.
Screening CCCNS(=O)(=O)c1cccn1-c1ncc(C(F)(F)F)cc1Cl returned RECQ1 inh-1 inactive, KDM4E inh 2%, BLM helicase inh -1%, APE1 inh -2% and PKM2 act inconclusive.
CCN(CC)S(=O)(=O)c1ccc(C(=O)NCc2n[nH]c(=S)n2-c2ccc(Cl)c(Cl)c2)cc1 was read as RECQ1 inh-1 -2%, KDM4E inh 15%, BLM helicase inh -20%, APE1 inh 1%, PKM2 act 10%, RECQ1 inh conf -7% and ADP FP counter 8%.
Screening O=C(/C=C/C#Cc1cccc(NS(=O)(=O)c2ccccc2)c1)NO returned RECQ1 inh-1 -13%, BLM helicase inh 6% and APE1 inh -2%.
Screening COc1ccc(Nc2cc(C(=O)NCCCN3CCN(c4ccc(OC)cc4)CC3)c3ccccc3n2)cc1 returned BLM helicase inh -10%.
For N#Cc1c(N)sc2c1CCCCCC2 the results were RECQ1 inh-1 -9%, KDM4E inh -5%, BLM helicase inh -3%, APE1 inh 2% and PKM2 act -1%.
For COc1cc2ccccc2cc1C(=O)NC(=S)Nc1cccc(C(=O)O)c1 the results were RECQ1 inh-1 inconclusive, KDM4E inh inconclusive, BLM helicase inh inconclusive, APE1 inh inconclusive, PKM2 act -3% and RECQ1 inh-2 25µM*.
Screening N#Cc1nc(NCCO)nc(Nc2ccccc2)n1 returned RECQ1 inh-1 inactive, BLM helicase inh 6% and APE1 inh inconclusive.
`Cc1nc(/N=C(\N)NC(=O)N2c3ccccc3Sc3ccccc32)nc2ccccc12` gave RECQ1 inh-1 -6%, KDM4E inh -15%, BLM helicase inh 6%, APE1 inh -9%, PKM2 act -4%, RECQ1 inh conf 3% and ADP FP counter -5%.
For COc1cccc(Nc2nc(N)c([N+](=O)[O-])c(NCc3ccccc3)n2)c1 the results were RECQ1 inh-1 inconclusive, KDM4E inh -1%, BLM helicase inh inconclusive, APE1 inh -3%, PKM2 act -1% and RECQ1 inh-2 50µM*.
For C=CCc1cccc(/C=N/NC(=O)CN2CCN(Cc3ccccc3)CC2)c1O the results were RECQ1 inh-1 22µM*, BLM helicase inh -24%, APE1 inh 19%, RECQ1 inh conf inconclusive and ADP FP counter 11µM*.
